# Compounds with a hit are over-represented: about 8.1% of the library has one in this group of screens.
# ClpP mod = qHTS Assay for Activators of ClpP; 340,000 compounds, 1.9% hits; purified B. subtilis ClpP, FRET peptide cleavage, 20 min; Potency, µM (highest dose often 57.5 µM); active = well fitted falling curve with a large enough effect; inconclusive = small, poorly fitted or top-dose-only effect; inactive = no such curve, though single readings can be large or run the other way; note: the source files actives as falling curves though it sought activators and does not explain the sign; nearly all actives have a fitted effect of over 65% in size
# Target sequence (P80244 whole entry, looked up): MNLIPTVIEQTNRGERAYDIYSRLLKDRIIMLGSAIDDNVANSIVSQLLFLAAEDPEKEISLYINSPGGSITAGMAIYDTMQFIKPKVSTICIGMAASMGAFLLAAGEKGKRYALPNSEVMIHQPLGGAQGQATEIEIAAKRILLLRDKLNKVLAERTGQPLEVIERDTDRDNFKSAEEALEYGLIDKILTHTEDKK
#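 ClpP 10 microg/mL final, pH 8 Tris/KCl buffer with BSA, glycerol, Tween-20; compound pinned in; FRET-FV substrate; RT 20 min; Ex320/Em430; ΔFRET vs ADEP 5.8 microM, DMSO, no enzyme.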
# Gal4-VP16 FLuc = Gal4-VP16 reporter inhibition counter-screen; Drosophila S2 Gal4-VP16 UAS-luciferase, luminescence, 20 h; Potency, µM (titrated, usually from 53.6 µM), actives largely listed as inhibitors; 310,000 compounds, 3.5% hits; AID 2546;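 note: Gal4-VP16 expression switched on by copper sulfate through the metallothionein promoter; nearly all actives have a fitted effect of over 50% in size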
# PINK1 expr mod = changes PINK1 expression; 410,000 compounds, 0.2% hits; PINK1 immunofluorescence, high-content cytometry, 24 h; Potency, µM (titrated, usually from 76.6 µM), hits mostly activators; active = well fitted activation curve with a large enough effect; inconclusive = small, poorly fitted or top-dose-only effect; cell line not stated here; note: nearly all actives have a fitted effect of over 65% in size
#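 Fluorescence from anti-PINK1 antibody, together with nuclear and cell stains, was scanned on a laser-scanning cytometer. Before staining, stable-line cells were incubated 24 hours with compounds at 5 concentrations; primary antibody 12 h at 10 degrees C.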
# Epigenetic derep = derepresses silenced GFP reporter in murine cells | murine LDR cells, GFP reporter derepression, 30 h | Potency, µM (doses to about 53.9 µM), hits mostly activators | 280,000 compounds, 0.2% hits | AID 1865; note: nearly all actives have a fitted effect of over 60% in size
#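 Reporter derepression read as number of fluorescent GFP-positive objects, 20-120 um in size, counted by laser-scanning cytometer. Mouse LDR line with an epigenetically silenced CMV-GFP locus; compound incubation 30 h, 37 C.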
# RORg inh = inhibitors of mouse ROR gamma transcriptional activity; P51450; Potency, µM (top dose mostly 53.6 µM), usual class: inhibitors; Drosophila S2 Gal4-RORgamma UAS-luciferase reporter, 20 h; 310,000 compounds, 5.4% hits; note: nearly all actives have a fitted effect of over 60% in size
# Target sequence (P51450 whole entry, looked up, the tested form may be a part): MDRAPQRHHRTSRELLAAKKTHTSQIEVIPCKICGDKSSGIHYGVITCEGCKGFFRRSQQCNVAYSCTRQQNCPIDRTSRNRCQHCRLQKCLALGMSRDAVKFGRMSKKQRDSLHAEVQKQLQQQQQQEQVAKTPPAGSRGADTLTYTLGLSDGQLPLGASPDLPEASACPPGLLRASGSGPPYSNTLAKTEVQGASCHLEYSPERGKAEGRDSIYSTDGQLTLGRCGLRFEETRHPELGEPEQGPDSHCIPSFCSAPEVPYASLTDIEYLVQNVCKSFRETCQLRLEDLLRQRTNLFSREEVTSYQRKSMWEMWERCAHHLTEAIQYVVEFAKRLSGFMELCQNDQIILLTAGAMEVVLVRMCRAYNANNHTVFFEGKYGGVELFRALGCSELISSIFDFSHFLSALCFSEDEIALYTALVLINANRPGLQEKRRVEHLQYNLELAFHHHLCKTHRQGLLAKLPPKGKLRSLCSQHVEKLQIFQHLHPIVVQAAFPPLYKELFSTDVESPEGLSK
#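 In this cell-based reporter format, copper sulfate (700 uM final) drives Gal4–ROR gamma fusion expression from a metallothionein promoter in Drosophila Schneider cells; compounds preincubated 1 hr, reporter read after 20 hr at ambient temperature.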
# Sfp inh = blocks B. subtilis Sfp PPTase activity | Q9F4F7 | Biochemical Sfp PPTase activity, qHTS | Potency, µM, hits mostly inhibitors | 310,000 compounds, 3.5% hits;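 note: the enzyme is Sfp with the accession as filed and its product quenches rhodamine fluorescence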
#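 Reaction rates are the 30-min fluorescence difference (ex 525, em 598 nm) in wells containing 15 nM Sfp, 5 uM rhodamine-CoA and 12.5 uM BHQ-2-YbbR at pH 7.6 with 10 mM MgCl2.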
# Hits are given with their value; n = inactive; u = inconclusive; x = no result given; [ ] = remark or other dose. Unless noted, calls come from the whole dose curve; as a rule, active = well fitted curve in the direction sought with a large enough effect; inconclusive = small, poorly fitted or top-dose-only effect, or another doubt; inactive = no such curve, though single readings can be large; an effect the other way counts as inactive or inconclusive.
SMILES,ClpP mod,Gal4-VP16 FLuc,PINK1 expr mod,Epigenetic derep,RORg inh,Sfp inh
CCCCCCN,x,n,x,x,n,x
CCC1(CC)NC(=O)N(CC(=O)OCc2nc3cc(C(=O)OC)ccc3c(=O)[nH]2)C1=O,28µM,x,n,x,x,x
O=C(NCc1nnnn1-c1cccc(F)c1)c1ccc(S(=O)(=O)N2CCOCC2)cc1,n,x,n,x,x,x
Cc1ccccc1C(=O)Nc1sc2c(c1C(=O)NCc1ccco1)CCC(C(C)(C)C)C2 (stereo unspecified),n,x,n,n,x,x
CCOc1ccc(OC(=O)c2cccc(S(=O)(=O)N3CCN(C)CC3)c2)cc1,31.6µM,x,n,x,x,x
O=C(NCCSCc1ccccc1)C1CCN(S(=O)(=O)Cc2ccccc2)CC1,n,x,n,n,x,x
COC(=O)c1nc(NC(C)=O)n[nH]1,x,n,x,n,n,n
COC(=O)C(=Cc1ccc(OCc2ccc([N+](=O)[O-])cc2)c(OC)c1)C(=O)OC,n,n[0.365 µM],n,n,15.8µM,u
CCOC(=O)c1nn(-c2ccccc2)c2nc(-c3ccc(OC)cc3)c(C#N)c(=O)n12,n,n,n,n,n,n
COc1cc(/C=C2\SC(N3CCC(C)CC3)=NC2=O)ccc1O,14µM,n,n,x,n,n
S=c1ncc2n[nH]nc2[nH]1,n,x,n,x,x,x
Cc1ccc(C(=O)Nc2cccc(-c3nc(CNC(=O)c4ccc5ccccc5n4)c(C)o3)c2)s1,x,x,n,x,x,x
O=C(NCCc1ccccc1)c1ccccc1Cl,n,7.94µM,n,x,8.91µM,n
COc1ccccc1-c1ccnc(-n2ncc(C(=O)N3CCN(C(C)C)CC3)c2-c2ccco2)n1,x,x,n,x,x,x
Cc1ccccc1NC(=S)NCc1ccc(F)cc1,x,6.3µM,n,x,7.1µM,n
Cc1ccc(NC(=S)NCc2ccccn2)cc1,n,16µM,n,n,4µM,n
O=P(O)(O)O[C@@H]1[C@H](O)[C@H](O)[C@@H](OP(=O)(O)O)[C@H](OP(=O)(O)O)[C@H]1O,x,n,x,n,n,n
COc1ccc(/C=N/NC(N)=S)cc1OC(=O)c1ccccc1,n,u,n,n,13µM,n
Clc1cc2cccnc2c2ncccc12,n,x,n,x,x,x
Clc1ccc(-c2noc3ncnc(NCCCN4CCN(c5ccccc5)CC4)c23)cc1,n,x,n,n,x,x
CCCCCn1c(=S)[nH]c2ncccc2c1=O,n,2.82µM,n,n,1.12µM,n
COc1cc2cc(CN(Cc3cccnc3)C(=O)NCc3ccccc3)c(=O)[nH]c2cc1OC,25µM,n,n,n,n,n
CCOC(=O)CN1NC2(CCCC(C)C2)NC1=S (stereo unspecified),n,u,n,n,u,25µM
CCN(CC)CC(=O)c1c(N)n(Cc2ccccc2)c(=O)n(C)c1=O,x,n,n,n,n,n
CCOC(=O)c1ccc(NC(=O)CSc2nccn2Cc2ccc(OC)cc2)cc1,n,x,n,n,x,x
SMILES,ClpP mod,Gal4-VP16 FLuc,PINK1 expr mod,Epigenetic derep,RORg inh,Sfp inh
CCN(C(=O)CSc1nc2ccccc2nc1Cc1cccc(OC)c1)c1cccc(C)c1,n,x,n,n,x,x
C=CCn1c(SCC(=O)Nc2sccc2C(N)=O)nc2ccc(Cl)cc2c1=O,n,n,n,n,n,45µM
NC(=O)C1CCN(c2nc(C3CC3)nc3c2nnn3Cc2ccccc2)CC1,n,n,n,n,n,n
Cc1ccc(NC(=O)N2CCc3cc(S(=O)(=O)N4CCC(C)CC4)ccc32)cc1F,n,x,n,n,x,x
O=C(Cn1c(-c2cccs2)cc2cc(F)ccc21)NCCc1ccc(Cl)cc1,n,x,n,n,x,x
Cc1ccc(NC(=O)Nc2cccs2)cc1,n,n,n,n,n,18µM
Cc1cccc(-n2cc(CN(C)Cc3nccn3C)c(-c3cccc(F)c3)n2)c1,n,u,n,n,5.6µM,n
O=C(Cn1cnc2nc3c(cc2c1=O)CCCC3)N1CCN(c2ccccc2)CC1,n,x,n,n,x,x
S=c1[nH]cc(Cc2ccccc2)s1,n,u,n,n,12.6µM,u
C=CCNc1oc(-c2cccc3ccccc23)nc1C#N,3.2µM,n,x,n,n,n
Cc1cccc(NC(=O)CCCn2nc(C)c3c(C)n(-c4ccccc4)nc3c2=O)c1C,n,x,n,n,x,x
Cn1c(=O)c2c([nH]c(=S)n2Cc2ccc(Cl)cc2)n(C)c1=O,x,u,n,x,13µM,20µM
O=C(COc1cccnc1[N+](=O)[O-])N1CCN(S(=O)(=O)c2ccccc2)CC1,n,u,n,n,n,n
Fc1ccc(/C=C2\CCCC3=C2NC(=S)NC3c2ccc(F)cc2)cc1 (stereo unspecified),x,u,x,n,8.91µM,44.7µM
CC(C)(C)c1cc2cccnc2n1Cc1cccc(Cl)c1,n,n[0.365 µM],n,n,2.2µM,n
Cc1cc(C(=O)COC(=O)c2ccc[nH]c2=O)c(C)n1C1CC1,n,n,n,n,n,n
CC(=O)N1c2ccc(S(=O)(=O)Nc3ccc(Cl)cc3C)cc2CC1C (stereo unspecified),n,x,n,n,x,x
CC(=O)c1cccc(NS(=O)(=O)c2cc3c(cc2C)n(C)c(=O)c(=O)n3C)c1,n,x,n,n,x,x
C/C(=C\C(=O)c1ccc(Cl)s1)N(C)C,n,u,n,n,7.1µM,n
O=C(/C=C/c1ccco1)NC1CCCC1,x,n,n,n,n,28µM
CCOP(=O)(Nc1cccc2oc(=O)c3ccccc3c12)OCC,11µM,x,n,x,x,x
O=C(NNC(=O)c1nc(Cl)ccc1Cl)c1ccc(F)cc1,n,u,n,x,11µM,n
COc1ccc2c(c1)O[C@@H](c1ccc3c(c1)OCO3)[C@H](O)C2=O,x,n,x,n,n,n
COC(=O)c1sc(N2C(=O)c3oc4ccc(C)cc4c(=O)c3C2c2ccc(OC)cc2)nc1C (stereo unspecified),n,x,n,n,x,x
COc1ccc(-c2sc3ccccc3c2-c2ccc(OCCN3CCCCC3)cc2)cc1,28µM,x,n,x,x,x
SMILES,ClpP mod,Gal4-VP16 FLuc,PINK1 expr mod,Epigenetic derep,RORg inh,Sfp inh
Cc1onc(-c2ccccc2)c1C(=O)NNC(=S)NC(=O)c1ccc2c(c1)OCO2,x,n,n,n,2.5µM,n
C=CCOC(=O)C1=C(C)NC(=S)NC1/C=C/c1ccccc1 (stereo unspecified),n,6.3µM,n,n,2.5µM,n
Cc1ccc(S(=O)Cc2nc(-c3ccc(C(=O)NC(C)c4ccccc4)cc3)oc2C)cc1 (stereo unspecified),n,x,n,n,x,x
CCOC(=O)C1CCCN(C(=S)Nc2ccc(Nc3ccccc3)cc2)C1 (stereo unspecified),x,n,n,n,u,45µM
Cc1ccc(-n2c(=O)c3ccc(C(=O)NCc4ccco4)cc3n(Cc3ccc(Cl)cc3)c2=O)cc1,n,x,n,n,x,x
CC1=C(C(=O)Nc2ccccc2)C(c2ccncc2)n2nc(SCc3ccccc3F)nc2N1 (stereo unspecified),n,x,n,n,x,x
Cn1c(=O)c2c(nc(NCc3ccccc3)n2Cc2ccc(F)cc2)n(C)c1=O,x,14µM,x,n,u,n
